# Laboratory results as given in ChEMBL document CHEMBL1201862, “PubChem BioAssay data set” (2004).
# About 2,100 (0.53%) of roughly 400,000 compounds were called active. Inconclusive results (about 14%) are left out. The rule behind the calls is not given here. This excerpt belongs to a sample that is enriched for actives.
# Target: Ataxin-2 (Homo sapiens) (UniProt Q99700)
# Experiment: qHTS for Inhibitors of ATXN expression.
# Format: functional
# Chain of Ataxin-2 (Homo sapiens) (Q99700 whole entry): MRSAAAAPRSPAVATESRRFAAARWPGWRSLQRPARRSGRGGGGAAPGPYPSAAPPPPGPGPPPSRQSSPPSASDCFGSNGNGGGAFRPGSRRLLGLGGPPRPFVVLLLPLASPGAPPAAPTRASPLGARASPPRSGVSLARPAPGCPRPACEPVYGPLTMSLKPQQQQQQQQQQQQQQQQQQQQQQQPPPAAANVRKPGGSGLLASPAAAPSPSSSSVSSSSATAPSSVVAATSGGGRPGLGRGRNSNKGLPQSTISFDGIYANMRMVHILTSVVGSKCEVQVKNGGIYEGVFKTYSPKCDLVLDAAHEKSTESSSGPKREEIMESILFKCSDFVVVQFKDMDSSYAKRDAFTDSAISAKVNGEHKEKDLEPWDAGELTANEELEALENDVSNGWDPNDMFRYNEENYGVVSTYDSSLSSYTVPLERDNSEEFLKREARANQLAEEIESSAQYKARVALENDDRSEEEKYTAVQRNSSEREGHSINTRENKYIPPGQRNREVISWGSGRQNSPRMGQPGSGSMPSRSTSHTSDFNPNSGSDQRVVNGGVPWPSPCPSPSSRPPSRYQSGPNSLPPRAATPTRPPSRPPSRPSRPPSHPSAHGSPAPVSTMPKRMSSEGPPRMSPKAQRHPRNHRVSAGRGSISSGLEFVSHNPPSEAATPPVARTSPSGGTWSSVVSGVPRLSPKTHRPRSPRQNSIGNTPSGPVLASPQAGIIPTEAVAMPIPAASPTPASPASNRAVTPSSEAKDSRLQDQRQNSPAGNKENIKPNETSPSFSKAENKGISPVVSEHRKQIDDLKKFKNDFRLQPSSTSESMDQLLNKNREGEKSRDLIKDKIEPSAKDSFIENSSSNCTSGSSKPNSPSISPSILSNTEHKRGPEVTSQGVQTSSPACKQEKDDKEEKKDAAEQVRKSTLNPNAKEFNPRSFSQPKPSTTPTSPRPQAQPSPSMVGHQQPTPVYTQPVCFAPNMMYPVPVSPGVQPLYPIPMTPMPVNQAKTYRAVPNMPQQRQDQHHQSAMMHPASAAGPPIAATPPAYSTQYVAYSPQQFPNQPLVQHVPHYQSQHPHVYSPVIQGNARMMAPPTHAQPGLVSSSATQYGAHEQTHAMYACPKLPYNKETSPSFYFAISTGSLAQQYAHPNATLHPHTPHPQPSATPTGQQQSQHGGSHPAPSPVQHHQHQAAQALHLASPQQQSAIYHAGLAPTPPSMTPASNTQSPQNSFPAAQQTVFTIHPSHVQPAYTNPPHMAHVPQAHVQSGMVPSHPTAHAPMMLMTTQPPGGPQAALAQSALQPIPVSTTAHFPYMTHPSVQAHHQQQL
row,Structure (SMILES),Potency
1,Cc1c(N(C)S(=O)(=O)c2cc(C(=O)NCC3CCCO3)ccc2Cl)c(=O)n(-c2ccccc2)n1C (stereo not given),inactive
2,CCOC(=O)C1=C(O)c2ccccc2C(=O)/C1=C\c1ccc(C)cc1,39.8 µM (active)
3,O=C(CCN1CCOCC1)N/N=C/c1cc(Br)cc(Br)c1O,inactive
4,COc1ccc(N2C(=O)CC(Sc3nc[nH]n3)C2=O)c(OC)c1 (stereo not given),28.2 µM (active)
5,CCOC(=O)N1CCc2[nH]c3ccc(C)cc3c2C1,inactive
6,Cc1ccc(C(=O)Nc2nc3n(n2)C(c2ccccc2)C=C(c2ccccc2)N3)cc1 (stereo not given),inactive
7,COc1cccc2c1C(=O)c1c(O)c3c(c(O)c1C2=O)CC(O)(C(=O)CO)CC3OC1CC(N(C)C)C(O)C(C)O1 (stereo not given),1.19 µM (active)
8,CCOC(=O)C1CCN(C(=O)c2ccc(CNS(=O)(=O)c3ccc(OC)cc3)cc2)CC1,inactive
9,Cc1ccc(S(=O)(=O)c2cc3ccc(O)cc3oc2=O)cc1C,inactive
10,CCN(CC)S(=O)(=O)c1cc(OC)ccc1N=Nc1ccc(O)c2ncccc12,10 µM (active)
11,Nc1cccc2c1C(=O)N(C(=O)c1ccc(S(=O)(=O)N3CCCCCC3)cc1)C2=O,inactive
12,Cc1ccc(C(=O)CC(=O)c2ccc(C)cc2O)cc1,inactive
13,NC(=O)CC(NC(=O)c1ccc(Br)cc1)c1ccc(NCc2ccc(F)cc2)c([N+](=O)[O-])c1 (stereo not given),39.8 µM (active)
14,CC(C)C[C@H]1CN([C@@H](CC(C)C)CN2CCC[C@H]2CN2C(=O)C(=O)NC[C@@H]2Cc2ccc(O)cc2)C(=O)C(=O)N1CC1CCCCCC1,35.5 µM (active)
15,COc1cc(C2NC(=O)NC(c3ccccc3)=C2C(C)=O)cc([N+](=O)[O-])c1O (stereo not given),inactive
16,Cc1ccc(-c2cc(C(=O)N3CCN(c4ncccn4)CC3)c3cc(Br)ccc3n2)o1,inactive
17,CCCCCCCCN1C(=O)[C@H](CC(=O)NCC2CCCCC2)C[C@@]2(C(=O)OC)CCCCC=C12,25.1 µM (active)
18,CCOc1ccc(/C=C/C(=O)c2cc(Br)ccc(=O)c2O)cc1,22.4 µM (active)
19,Cc1ccc(CN2C(=O)CCC2C(=O)N2CCN(c3ccccc3)CC2)cc1 (stereo not given),inactive
20,CCOC(=O)C1CCN(S(=O)(=O)c2ccc3c4c(cccc24)C(=O)N3)CC1,inactive
21,Cc1ccc(N2C(=O)/C(=C\Nn3cnnc3)c3ccccc3C2=O)cc1,inactive
22,Cc1cc(C)c(C(=O)Nc2ccccc2)c(CC(C)(C)C(=O)O)c1,inactive
23,COc1c(CC=C(C)C)cc(C2CC(=O)c3c(O)cc(O)cc3O2)cc1CC=C(C)C (stereo not given),39.8 µM (active)

row,Structure (SMILES),Potency
1,COCc1cc(O)nc(-c2ccc(C(F)(F)F)cc2)n1,inactive
2,COC(=O)C1=NN(c2ccc(OC)cc2)C2C(=O)N(c3ccccc3OC)C(=O)C12 (stereo not given),inactive
3,COc1ccc2sc(N(CCCN(C)C)C(=O)c3ccc(S(=O)(=O)N4CCCc5ccccc54)cc3)nc2c1,39.8 µM (active)
4,O=C(NCc1ccco1)c1cc2ccc(O)cc2oc1=O,inactive
5,COc1cc(NC(=O)c2cc(Cl)ccc2Cl)ccc1NC(=O)c1cc2ccccc2o1,22.4 µM (active)
6,COc1cccc(C(=O)NCCn2ccc3ccccc32)c1,inactive
7,Cc1onc(-c2ccccc2Cl)c1C(=O)Nc1cc(=O)n(C)c(=O)n1C,inactive
8,CCN(CC(=O)Nc1ccc(NC(C)=O)cc1)C(=O)CSC(=S)N1CCCC1,3.55 µM (active)
9,COC(=O)Cc1c(C(=O)OC)nnn1-c1cccc(C(F)(F)F)c1,inactive
10,CCOc1ccc(-c2nnn(CCC#N)n2)cc1OC,inactive
11,CS(=O)(=O)c1sc2nc(-c3ccccc3)cc(-c3ccccc3)c2c1N,inactive
12,CC(C)CC(NS(=O)(=O)OCC(Cl)(Cl)Cl)c1ccccc1 (stereo not given),35.5 µM (active)
13,CN=c1sc2c(n1C)C(=O)c1ccccc1C2=O,39.8 µM (active)
14,Cc1nnc(N/N=C/c2ccc(-c3ccc(Br)cc3)o2)n1N,inactive
15,N=C(N)N/N=C(\c1ccc(F)cc1)c1ccc(C(F)(F)F)cc1,5.97 µM (active)
16,CC(C)(C)c1ccc(C(=O)Nc2cccc3c(=O)[nH][nH]c(=O)c23)cc1,inactive
17,CCC(=O)Nc1c(C#N)c2nc3ccccc3nc2n1-c1ccc(C)cc1,inactive
18,Cc1ccc(C2CC(c3cccs3)=NN2C(=O)CCl)cc1 (stereo not given),25.1 µM (active)
19,Cc1cc(SCC(=O)Nc2cccnc2Cl)nc2ccccc12,inactive
20,O=C(O)c1ccc(/N=c2\oc3cc(O)ccc3cc2C(=O)NCc2ccccc2)cc1,inactive
21,Cc1nc2nc(SCc3ccccc3)nn2c(O)c1CCC(C)C,inactive
22,COc1cccc(/C=C2/SC(=S)N(CC(=O)NNC(=O)c3ccccc3OC)C2=O)c1,inactive
23,NNC(=O)c1cc2c(ccc3ccccc32)o1,inactive

row,Structure (SMILES),Potency
1,CC(C)n1/c(=N/C(=O)c2ccco2)c(C#N)cc2c(=O)n3ccccc3cc21,inactive
2,O=C(COC(=O)c1ccc2ccccc2c1)NCCCc1ccccc1,inactive
3,NC(Cc1ccccc1)c1csc(Nc2nncc3ccccc23)n1 (stereo not given),inactive
4,CN1CCN(C2Cc3ccccc3Sc3cc(C(F)(F)F)ccc32)CC1 (stereo not given),39.8 µM (active)
5,CCN(CC)c1ccc(/C=C/c2cc(-c3ccccc3)c3ccccc3n2)cc1,inactive
6,C[C@H](NC(=O)c1[nH]cnc1C(=O)N[C@@H](Cc1ccccc1)C(=O)OC(C)(C)C)C(=O)OC(C)(C)C,39.8 µM (active)
7,COc1ccc(/N=c2\oc3cc(O)ccc3cc2C(=O)NCC2CCCO2)c(OC)c1 (stereo not given),inactive
8,Cc1cccn2c(Nc3ccc4c(c3)OCCO4)c(-c3ccc(Br)o3)nc12,39.8 µM (active)
9,Cc1ccccc1C(=O)Nc1cc(C(F)(F)F)ccc1-n1cncn1,inactive
10,Cc1c2c(=O)n(-c3nc4ccccc4s3)nc-2cc(O)n1Cc1ccccc1,inactive
11,CC(C)(C)OC(=O)N[C@@H](Cc1ccccc1)c1nnc(S(=O)(=O)Cc2cccc(F)c2)o1,31.6 µM (active)
12,Cn1c2ccccc2c(=O)c2c(=O)n(C3CCCCCC3)c(C3CCCCC3)nc21,inactive
13,CN1CCN(CC/C=C2/c3ccccc3Sc3ccc(S(=O)(=O)N(C)C)cc32)CC1,35.5 µM (active)
14,c1ccc(CN2CCC(Nc3nc(-c4cccs4)nc4ccccc34)CC2)cc1,31.6 µM (active)
15,C=C1C(=O)OC2CC1C(O)CC(C)=CCCC(C)=CC(O)CC2C (stereo not given),15 µM (active)
16,CCn1c(SCC(=O)Nc2cc(C)on2)nc2sc3c(c2c1=O)CCCC3,10 µM (active)
17,COc1cccc2[nH]c3c(O)ncnc3c12,inactive
18,Cc1cccc(C)c1NC(=O)Cn1nnc(-c2ccc(N3CCOCC3)cc2)n1,39.8 µM (active)
19,CNC(=O)C(=O)Nc1cc2c3c(c1)CCC(=O)N3CCC2,inactive
20,CCCCOCCCNC(=O)C[C@@H]1C[C@@]2(C(=O)OC)CCCCC=C2N(Cc2cccc3ccccc23)C1=O,28.2 µM (active)
21,O=C(O)C1CCN(c2nc(-c3ccccc3)c3cc(Br)ccc3n2)CC1,inactive
22,Cc1cc(C)n(-c2ccc(C(=O)NCC(=O)Nc3cc(Cl)ccc3Cl)cc2)n1,inactive
23,Cc1nc2sc(C(=O)OC(C)C)c(N)c2c(C)c1C,inactive

row,Structure (SMILES),Potency
1,Cc1ccc(N2C(=O)/C(=C/Nn3cnnc3)c3ccccc3C2=O)cc1,inactive
2,O=c1cc(C(Cl)(Cl)Cl)oc2c1ccc1ccccc12,35.5 µM (active)
3,COCOc1ccc(/C=C2/Oc3cc(OCOC)cc(OCOC)c3C2=O)c(OCOC)c1,inactive
4,O=C(Cn1nc(C(F)(F)F)c2c1CCCC2)Nc1ccc(Cl)cc1,39.8 µM (active)
5,c1ccc(-c2cc(NCCN3CCCCC3)c3ccccc3n2)cc1,20 µM (active)
6,CC(=O)c1cn(Cc2ccccc2)c(=O)n(Cc2ccc(F)cc2)c1=O,inactive
7,Cc1ccc(C2(c3ccc(C)cc3)NC(=O)N(CC(=O)NCCCN3CCCC3=O)C2=O)cc1,inactive
8,COc1cc(C(=O)N2C(=O)c3cccc(N)c3C2=O)cc(OC)c1OC,inactive
9,CCCN(CCC)CCNC(=O)CCC(=O)Nc1ccc2nc(N3CCOCC3)cc(C)c2c1,inactive
10,CCOc1ccc(C2C=C(c3cccc(OC)c3)Nc3nnnn32)cc1 (stereo not given),inactive
11,Cc1cc(N2CCCC2)c(F)cc1/C=C\[N+](=O)[O-],inactive
12,OC(c1ccccc1)(c1nc(-c2cc(F)cc(F)c2)cs1)C(F)(F)F (stereo not given),35.5 µM (active)
13,OCCCNCc1ccc(-c2ccccc2)cc1,inactive
14,COc1ccc(-c2cc(NC=O)c3ncc(-c4cnn(C)c4)n3c2)cc1,inactive
15,CC(=O)N1CCCc2cc(S(=O)(=O)N(C)CC(=O)Nc3ccccc3)ccc21,inactive
16,C[C@]12CCCC[C@@H]1CC[C@@H]1[C@@H]2CC[C@@]2(C)[C@H]1CC[C@@]2(O)CNCCO,inactive
17,COc1cc(C)c(/C=C(\C#N)C(=O)Nc2ccc(C)cc2)cc1C(C)C,inactive
18,COc1ccccc1CNC(=O)Nc1nc(C(N)CCc2ccccc2)cs1 (stereo not given),39.8 µM (active)
19,COc1ccc(OC)c(-c2c(C#N)c(N)nc3c2c(=O)nc2sccn23)c1,inactive
20,Cc1ccc(Sc2c([N+](=O)[O-])c(=O)n(C)c3ccccc23)cc1,28.2 µM (active)
21,COc1ccccc1[C@H]1C(c2cccc(Cl)c2)=NN(c2ccccc2)[C@@H]1CO,inactive
